The campaign covered roughly 13,000 compounds. About 3,200 (25%) showed an effect of 50% or more. The list shows a part of the results.
system: P. falciparum stage V gametocytes; design: BacTiter-Glo ATP luminescence viability of purified stage V gametocytes in 384-well plates, per cent inhibition versus DMSO; conditions: 48 h, 5 µM; inhibitor

| SMILES | % Inhibition |
| --- | --- |
| CN1CCN(c2ccnc3ccc(NC(=O)c4ccc(Cl)c(Cl)c4)cc23)CC1 [TCMDC-139350] | 4.304% |
| CN1CCN(c2ccnc3ccc(NC(=O)Nc4ccc(-c5ccncc5)c5ccccc45)cc23)CC1 [TCMDC-139251] | -4.793% |
| Cn1c(=O)c(-c2c(Cl)cccc2Cl)cc2cnc(Nc3ccc(N4CCOCC4)cc3)nc21 [TCMDC-137156] | -23.94% |
| N#Cc1ccc(C(=O)Nc2cccc(-c3ccc(CN4CCCC4)cc3)c2)cc1 [TCMDC-132639] | 23.71% |
| COc1ccc(COc2cc(NCCCN)nc3ccccc23)cc1 [TCMDC-139286] | 99.04% |
| CCCC(C)Nc1nc(C)cc(N[C@@H](CC(C)C)C(=O)NCc2cccc(F)c2)n1 (stereo partly drawn) [TCMDC-134768] | -55.2% |
| CC(CCc1ccccc1)NCC(O)c1ccc2c(c1)S(=O)(=O)c1ccccc1N2 (centres unmarked) [TCMDC-131254] | -29.84% |
| COc1cc(C=CC(=O)N2CCC(CN3CCC(c4c[nH]c5ccccc45)CC3)CC2)cc(OC)c1 [TCMDC-139945] | -6.368% |
| CNC(=O)CC(=O)NCCc1ccc(Cl)cc1 [TCMDC-131647] | -3.705% |
| CC(=O)N1N=C(c2ccc(Cl)cc2)Sc2c1nc(-c1ccccc1)n2C(C)=O [TCMDC-124899] | 80.4% |
| CC(=O)Nc1ccc(C(=O)Nc2cccc(-c3cccc(-c4nc5c(C)cccc5[nH]4)c3)c2)cn1 [TCMDC-136830] | -4.811% |
| CN1CC=C(c2c[nH]c3ccc(OC(=O)c4ccccc4)cc23)C1 [TCMDC-139100] | -51.1% |
| CN(C)CC1CCCN1Cc1ccccc1-c1cnn(C)c(=O)c1Oc1ccc(F)cc1 (stereo not drawn) [TCMDC-135098] | 10.73% |
| c1cc(CNC2CCN(CC3CCCCC3)CC2)cc(-n2ccnc2)c1 [TCMDC-141657] | 70.67% |
| Cc1nc2ccc(F)cc2n1C1CCN(C(=O)Cc2ccc(F)c(F)c2)CC1 [TCMDC-124794] | 73.02% |
| Cc1cc(N[C@@H](Cc2ccccc2)C(=O)NCc2cccs2)nc(NCCc2ccccn2)n1 [TCMDC-134747] | 121.6% |
| COc1cc(C=NNc2cc(C)nc3ccccc23)cc(OC)c1OC [TCMDC-123958] | -11.67% |
| CCCCCCCN1CC[C@@H](CCCc2ccnc3ccc(OCCN4CCNCC4)cc23)[C@@H](CC)C1 [TCMDC-139817] | 103.1% |
| Cc1cc(NC(=O)Nc2ccc(I)c(OCCN(C)C)c2)ccc1Br [TCMDC-139108] | -4.695% |
| NC(N)=NN=Cc1ccc2c(c1)Cc1ccccc1-2 [TCMDC-137360] | -2.51% |
| CC(C)(C)c1ccc(/C=C/C(=O)NCCCCCN2CCC(c3c[nH]c4ccccc34)CC2)cc1 [TCMDC-139247] | 18.04% |
| COc1ccc(-c2cnc3ccc(NCc4ccc(S(N)(=O)=O)cc4)nn23)cc1 [TCMDC-136687] | 45.37% |

| SMILES | % Inhibition |
| --- | --- |
| CCCCC(N)COc1cccc2c(-c3ccncc3)c(-c3cccc(NC(=O)Nc4ccccc4)c3)nn12 (stereo not drawn) [TCMDC-135537] | 58.08% |
| O=S(=O)(c1cc(Cl)sc1Cl)N(CCC(O)(C(F)(F)F)C(F)(F)F)Cc1cccc(O)c1 [TCMDC-133476] | 47.79% |
| COc1ccc(-c2ccc(NC(=O)c3ccc(F)cc3)cc2)cc1CNC(C)C [TCMDC-132515] | 64.88% |
| CCCCN=C(N)Nc1ccc(OCCCOc2ccc(NC(N)=NCCCC)cc2)cc1 [TCMDC-137616] | 55.77% |
| Cc1cc(N[C@@H](Cc2ccccc2)C(=O)NCCc2ccccc2)nc(NCC2CCCCC2)n1 [TCMDC-134934] | -20.83% |
| CN1CCC(N2CCN(Cc3cccc(-c4ccc(-c5nc6ccc(C(F)(F)F)cc6[nH]5)cc4)c3)CC2)CC1 [TCMDC-133842] | 104% |
| Cc1cccc2[nH]c(-c3ccc(-c4ccc(NC(=O)NCc5ccc(F)cc5)cc4)cc3)nc12 [TCMDC-133302] | 17.3% |
| CCOc1cccc(C(=O)Nc2ccc(-c3nc4ccccc4[nH]3)cc2)c1 [TCMDC-123752] | 24.98% |
| COc1cccc(CNc2ncc(-c3ccsc3)c(-c3nccs3)n2)c1 [TCMDC-125375] | 51.63% |
| Nc1ncc(-c2cn[nH]c2)cc1-c1nc2ccc(F)cc2[nH]1 [TCMDC-133559] | 26.39% |
| COc1ccc(OCCCON2C(N)=NC(N)=NC2(C)C)cc1 [TCMDC-131727] | -17.37% |
| O=C(Nc1ccc(-c2ccc(-c3nc4ccccc4[nH]3)s2)cc1)c1ccncc1 [TCMDC-136954] | 11.16% |
| COc1ccc(-c2ncnc(C(F)(F)F)c2-c2ccc(Cl)cc2)c(O)c1 [TCMDC-123728] | 11.32% |
| CCNc1cc(C(=O)N[C@@H](Cc2ccccc2)[C@H](O)CNC2CCSCC2)cc(N2CCCC2=O)c1 [TCMDC-134686] | 19.67% |
| O=C(NCCSCc1c(F)cccc1Cl)c1cnc2c(c1)nc(-c1cnc(-c3ccccc3)[nH]1)n2CCc1cnc[nH]1 [TCMDC-139691] | -6.07% |
| CN(C)Cc1c(O)ccc2[nH]c(-c3ccc(OC(F)(F)F)cc3)nc12 [TCMDC-136529] | -83.05% |
| CCOC(=O)CN1Cc2cc(NCc3ccc4ccc5nc(C)[nH]c(=O)c5c4c3)ccc2C1=O [TCMDC-137815] | 10.92% |
| Clc1ccc2c(NN=Cc3ccccc3)ccnc2c1 [TCMDC-123962] | -43% |
| COc1ccc2c(c1C1CCN(CCCCNC(=O)c3ccc(NC(=O)c4ccc(Cl)cc4)cc3)CC1)CCCC2 [TCMDC-138553] | 46.07% |
| CCc1cc(NCc2ccncc2)nc(Nc2ccc(F)cc2)n1 [TCMDC-134015] | 15.5% |
| O=C(NCCCN1CCOCC1)c1ccc(-c2cccc(NC(=O)c3ccc(Cl)c(Cl)c3)c2)cc1 [TCMDC-133693] | -20.47% |
| COc1ccc(CC2(c3ccc(F)cc3)N=C(N)N(CCCc3ccc(F)c(F)c3)C2=O)cc1 (stereo not drawn) [TCMDC-136542] | -2.474% |

| SMILES | % Inhibition |
| --- | --- |
| CNC(=O)Cc1ccc(C(=O)Nc2cccc(-c3cccc(-c4nc5ccc(C(F)(F)F)cc5[nH]4)c3)c2)cc1 [TCMDC-137074] | 50.29% |
| CCCCCCn1c(Sc2ccc(C#N)c([N+](=O)[O-])c2)nnc1-c1ccc(N(C)C)cc1 [TCMDC-135618] | 23.6% |
| CCCCCCn1c2c(c(=N)c3c1CCC3)CCC2 [TCMDC-125620] | 20.05% |
| O=C(Cc1cnc[nH]1)Nc1cccc(-c2cccc(-c3nc4ccc(C(F)(F)F)cc4[nH]3)c2)c1 [TCMDC-136948] | -28.45% |
| COc1cccc(CN2CCC(N3CCc4cc(NC(=O)c5cc(C)on5)ccc43)C2)c1OC (centres unmarked) [TCMDC-135077] | 7.17% |
| Cc1cc2nc(-c3ccc(C(=O)NCc4ccc(C(C)(C)C)cc4)cc3)[nH]c2cc1C [TCMDC-140433] | -24.96% |
| OCCN1CCN(C2Cc3ccc(F)cc3Sc3ccc(Cl)cc32)CC1 (centres unmarked) [TCMDC-123467] | 11.59% |
| Cc1nc2nc(N)nc(N)c2c(C)c1Cc1cccs1 [TCMDC-137642] | -3.344% |
| CCC(CC)n1c(C)cc2c3c(N)nc(N)nc3ccc21 [TCMDC-137283] | 15.6% |
| Cc1ccc2nc3c(cc(C(=O)NCc4ccccc4)c(=N)n3CCCn3ccnc3)c(=O)n2c1 [TCMDC-124377] | 6.883% |
| CC(C)c1ccc(N2CCN(CCCCNC(=O)c3ccc(NC(=O)c4cc(Cl)cc(Cl)c4)cc3)CC2)cc1 [TCMDC-138232] | -31.61% |
| COc1cc(CCOc2c(C)nc(N)nc2N)cc(OC)c1OC [TCMDC-131360] | -25.98% |
| Cl.c1ccc2c(NCCOCCNc3c4ccccc4nc4ccccc34)c3ccccc3nc2c1 [TCMDC-124265] | 121.8% |
| O=C(NCc1ccc(C(F)(F)F)cc1)c1cccc(-c2nnc(-c3cccc(-c4cncnc4)c3)o2)c1 [TCMDC-134944] | 18.23% |
| COC(=O)c1ccc(OCC(C)NCC(O)c2cccc(C(F)(F)F)c2)cc1 (centres unmarked) [TCMDC-131464] | 25.27% |
| CC(Nc1nc(Nc2ccc(F)cc2)nc(SCC(N)=O)n1)c1ccccc1 (centres unmarked) [TCMDC-125832] | -31.65% |
| O=[N+]([O-])c1ccccc1/C=N/Nc1ccnc2cc(Cl)ccc12 [TCMDC-123965] | -67.83% |
| CCCCOc1ccccc1C(=O)NCc1csc(-c2ccccc2)n1 [TCMDC-124914] | 34.72% |
| O=C(/C=C/c1ccc(Cl)cc1)NCCCCCN1CCC(c2c[nH]c3ccccc23)CC1 [TCMDC-139234] | 97.27% |
| Cc1ccc(-c2cnc(N)c3cc(-c4ccnc(N)n4)ccc23)cc1 [TCMDC-134544] | 25.6% |
| CC(C)(C)C1CC(=O)CC2C(=O)N(C3CCCCC3)C(=O)C21 (stereo not drawn) [TCMDC-139129] | -1.455% |
